A short description of experiment [1]: qHTS assay to identify small molecule agonists of the peroxisome proliferator-activated receptor delta (PPARd) signaling pathway - cell viability counter screen (AID 743211; active means well fitted curve in the direction sought with a large enough effect in the repeat runs; an effect the other way counts as inactive or inconclusive; further: nearly all actives have a fitted effect of over 55% in size; further: potency means the concentration at half of the fitted maximal effect). Summed up:
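Following 5 h plating at 37 C and 5% CO2, PPARd UAS-bla HEK293H cells took up test compounds for 17 h. Viability was quantified by luminescence 30 min after CellTiter-Glo addition at room temperature.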
In general terms: In qHTS, concentration-response curves come from the screen itself.

Experiment [2] addresses Peroxisome proliferator-activated receptor delta (Homo sapiens) (UniProt Q03181). Nature of the experiment: qHTS assay to identify small molecule agonists of the peroxisome proliferator-activated receptor delta (PPARd) signaling pathway (AID 743212). Summed up:
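Quantitative high-throughput agonist screen in a HEK293H beta-lactamase reporter line under UAS control. Compounds in DMSO, at 37 C. Fluorescence read after 2 h with FRET substrate at room temperature.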

Experiment [3] in a line: qHTS assay to identify small molecule antagonists of the peroxisome proliferator-activated receptor delta (PPARd) signaling pathway - cell viability counter screen (AID 743213; active means well fitted curve in the direction sought with a large enough effect in the repeat runs; an effect the other way counts as inactive or inconclusive; further: nearly all actives have a fitted effect of over 50% in size; further: potency means the concentration at half of the fitted maximal effect). Summed up: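 Luminescence from CellTiter-Glo, added after the bla read and incubated 30 min at room temperature, gives viability of HEK293H PPARd-bla cells exposed to compounds for 17 h at 37 C with 300 nM L165041.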

Experiment [4] has as its target Peroxisome proliferator-activated receptor delta (Homo sapiens) (UniProt Q03181). Nature of the experiment: qHTS assay to identify small molecule antagonists of the peroxisome proliferator-activated receptor delta (PPARd) signaling pathway (AID 743215; active means well fitted inhibition curve with a large enough effect in the signal ratio in the repeat runs, not every such curve was filed as active; the % refers to the signal ratio;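 further: cells stimulated with agonist L165041 at 300 nM final during compound exposure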; further: potency means the concentration at half of the fitted maximal effect). Summed up:
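Read-out is beta-lactamase FRET fluorescence, measured 2 h after substrate addition at room temperature. Beforehand, UAS-bla HEK293H cells carrying the PPARd reporter were exposed to compounds with L165041 at 300 nM final for 17 h at 37 C.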

Experiment [5] can be described thus: qHTS assay to identify small molecule agonists of the farnesoid-X-receptor (FXR) signaling pathway - cell viability counter screen (AID 743218; active means well fitted curve in the direction sought with a large enough effect in the repeat runs; an effect the other way counts as inactive or inconclusive; further: nearly all actives have a fitted effect of over 45% in size; further: potency means the concentration at half of the fitted maximal effect). Summed up: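 HEK 293T FXR-bla cells; 5 h pre-incubation, 16 h compound exposure at 37 C; LiveBLAzer substrate 2 h RT, then CellTiter-Glo 30 min RT, luminescence.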
A short description of experiment [6]: qHTS assay to identify small molecule antagonists of the farnesoid-X-receptor (FXR) signaling pathway - cell viability counter screen (AID 743221; active means well fitted cell-killing curve with a large enough effect in the repeat runs, not every such curve was filed as active; further: nearly all actives have a fitted effect of over 50% in size). Summed up: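 Compound effects on cell number were measured as CellTiter-Glo luminescence in HEK 293T cells expressing FXR-UAS-bla, after 16 h at 37 C with 50 uM CDCA (final).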
In experiment [7] the target is Vitamin D3 receptor (Homo sapiens) (UniProt P11473). Kind of experiment: qHTS assay to identify small molecule antagonists of the vitamin D receptor (VDR) signaling pathway (AID 743223; active means well fitted inhibition curve with a large enough effect in the signal ratio in the repeat runs, not every such curve was filed as active; the % refers to the signal ratio). Summed up:
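Beta-lactamase activity in VDR-bla cells is measured by FRET substrate fluorescence (2 h, room temperature) after cells spend 16 h at 37C with test compound and 3 nM final 1alpha,25-dihydroxyvitamin D3.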

Experiment [8] can be described thus: qHTS assay to identify small molecule agonists of the vitamin D receptor (VDR) signaling pathway - cell viability counter screen (AID 743224; active means well fitted curve in the direction sought with a large enough effect in the repeat runs; an effect the other way counts as inactive or inconclusive; further: series mostly up to about 63 µM; nearly all actives have a fitted effect of over 50% in size). A digest of the protocol:
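Luminescence from CellTiter-Glo, read after 30 min at room temperature, reports viability of VDR-bla cells treated with compounds for 16 h at 37C in the wells used for the beta-lactamase FRET read.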

Experiment [9] in a line: qHTS assay to identify small molecule antagonists of the vitamin D receptor (VDR) signaling pathway - cell viability counter screen (AID 743225; active means well fitted curve in the direction sought with a large enough effect in the repeat runs; an effect the other way counts as inactive or inconclusive; further: nearly all actives have a fitted effect of over 50% in size). A digest of the protocol:
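In this counter screen, VDR-bla HEK 293T cells receive test compound plus 3 nM final calcitriol for 16 h at 37C. Room-temperature steps of 2 h with the beta-lactamase substrate, then 30 min with CellTiter-Glo, precede the luminescence read.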

Experiment [10] is described as follows: qHTS assay to identify small molecule agonists of the NFkB signaling pathway - cell viability counter screen (AID 1159515). Further: series mostly up to about 61 µM; nearly all actives have a fitted effect of over 55% in size. Summed up:
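Luminescence from CellTiter-Glo (30 min, room temperature) gives viability, measured in the same wells as the beta-lactamase reporter read. Cells were NFkB-bla ME-180, 2,000 per well, treated 5 hr with compounds.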

A short description of experiment [11]: qHTS assay to identify small molecule agonists of the endoplasmic reticulum stress response signaling pathway (AID 1159516; active means well fitted activation curve with a large enough effect in the signal ratio in the repeat runs, not every such curve was filed as active; the % refers to the signal ratio). A digest of the protocol:
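Read-out is beta-lactamase cleavage of a FRET substrate (405 nm excitation; 460 and 530 nm emissions) in ESRE-bla HeLa cells after a 5 hr compound exposure at 37 C. Substrate incubation ran 2 hr at room temperature.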

Experiment [12] can be described thus: qHTS assay to identify small molecule antagonists of the retinoid-related orphan receptor gamma (ROR-gamma) signaling pathway - cell viability counter screen (AID 1159520; active means well fitted curve in the direction sought with a large enough effect in the repeat runs; an effect the other way counts as inactive or inconclusive; further: nearly all actives have a fitted effect of over 50% in size; further: potency means the concentration at half of the fitted maximal effect). A digest of the protocol: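 Tet-on ROR gamma CHO cells were given compounds for 2 hr, then doxycycline hyclate at 1 uM final, and incubated 16 hr at 37 C. Viability was measured as ATP content by CellTiter-Glo luminescence.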

In experiment [13] the target is Nuclear receptor ROR-gamma (Homo sapiens) (UniProt P51449). Kind of experiment: qHTS assay to identify small molecule antagonists of the retinoid-related orphan receptor gamma (ROR-gamma) signaling pathway (AID 1159521; active means well fitted curve in the direction sought with a large enough effect in the repeat runs; an effect the other way counts as inactive or inconclusive; further: nearly all actives have a fitted effect of over 50% in size; further: potency means the concentration at half of the fitted maximal effect). Summed up:
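Screening format: cell-based luciferase reporter in CHO cells with doxycycline-inducible RORγ. Compound pre-exposure lasts 2 h, doxycycline is 1 uM final, induction runs 16 h at 37 C, and ONE-Glo luminescence is read.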

The nature of experiment [14]: qHTS assay to identify small molecule agonists of the AP-1 signaling pathway - cell viability counter screen (AID 1159525). Further: nearly all actives have a fitted effect of over 55% in size. Summed up: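 AP-1-bla ME-180 cells in Opti-MEM with 0.5% dialyzed FBS, compound exposure 5 h at 37 C in 15-point titration. Viability read in the same wells as ATP content by CellTiter-Glo luminescence, normalised to tetra-n-octylammonium bromide and DMSO controls.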

A short description of experiment [15]: qHTS assay to identify small molecule agonists of the AP-1 signaling pathway (AID 1159526).
In experiment [16] the target is Retinoic acid receptor RXR-alpha (Homo sapiens) (UniProt P19793). Kind of experiment: qHTS assay to identify small molecule agonists of the RXR signaling pathway (AID 1159527). Further: nearly all actives have a fitted effect of over 35% in size. Further: potency means the concentration at half of the fitted maximal effect. A digest of the protocol:
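Fluorescence ratio readout (460 vs 530 nm) from GeneBLAzer RXR-alpha HEK 293T cells after 16 hr compound treatment; cells seeded 5 hr beforehand in low-serum, charcoal-stripped medium.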

Experiment [17] has as its target Bile acid receptor (Homo sapiens) (UniProt Q96RI1). Nature of the experiment: qHTS assay to identify small molecule antagonists of the farnesoid-X-receptor (FXR) signaling pathway (AID 743217; active means well fitted inhibition curve with a large enough effect in the signal ratio in the repeat runs, not every such curve was filed as active; the % refers to the signal ratio). A digest of the protocol: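 HEK 293T FXR-UAS-bla, 5000 cells/well; compound + CDCA 50 uM final; 16 h, 37 °C; B/G FRET substrate 2 h RT; fluorescence.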
For experiment [18] the target is unchanged. Nature of the experiment: qHTS assay to identify small molecule agonists of the farnesoid-X-receptor (FXR) signaling pathway (AID 743220; active means well fitted activation curve with a large enough effect in the signal ratio in the repeat runs, not every such curve was filed as active; the % refers to the signal ratio). A digest of the protocol:
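Beta-lactamase reporter under UAS control in GeneBLAzer FXR HEK 293T cells (5000/well) measured with LiveBLAzer FRET substrate after 2 h at room temperature. Compound exposure lasted 16 h at 37C.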

In experiment [19] the target is Vitamin D3 receptor (Homo sapiens) (UniProt P11473). Kind of experiment: qHTS assay to identify small molecule agonists of the vitamin D receptor (VDR) signaling pathway (AID 743222). A digest of the protocol:
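VDR-bla cells, 2,000/well; 4 h preincubation 37C; cpd (DMSO) 16 h; LiveBLAzer B/G substrate 2 h RT; fluorescence intensity read.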

Experiment [20] in a line: qHTS assay to identify small molecule agonists of the endoplasmic reticulum stress response signaling pathway - cell viability counter screen (AID 1159517). A digest of the protocol:
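Counter-screen wells were identical to the reporter wells. Cells were plated at 1,500 per well and dosed for 5 hr, then read for luminescence 30 min after CellTiter-Glo addition.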

Records with an inconclusive call do not appear. A number with no mark means an inactive call. Active and inactive are the calls of the source. Unless noted, the call rests on the fitted dose curve.

Chain of Retinoic acid receptor RXR-alpha (Homo sapiens) (P19793 whole entry, looked up): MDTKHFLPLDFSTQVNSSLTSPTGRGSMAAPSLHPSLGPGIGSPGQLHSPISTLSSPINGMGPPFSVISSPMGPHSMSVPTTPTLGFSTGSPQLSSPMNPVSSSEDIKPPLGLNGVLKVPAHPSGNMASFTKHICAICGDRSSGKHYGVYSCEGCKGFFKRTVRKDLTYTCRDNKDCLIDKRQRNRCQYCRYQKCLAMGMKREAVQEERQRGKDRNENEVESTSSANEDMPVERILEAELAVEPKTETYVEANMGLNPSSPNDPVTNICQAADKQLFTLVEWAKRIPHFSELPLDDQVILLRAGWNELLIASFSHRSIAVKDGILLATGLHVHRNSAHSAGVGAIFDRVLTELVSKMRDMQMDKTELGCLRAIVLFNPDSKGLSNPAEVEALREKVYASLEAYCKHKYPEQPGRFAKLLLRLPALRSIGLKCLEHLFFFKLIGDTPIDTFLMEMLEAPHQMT
Chain of Bile acid receptor (Homo sapiens) (Q96RI1 whole entry, looked up): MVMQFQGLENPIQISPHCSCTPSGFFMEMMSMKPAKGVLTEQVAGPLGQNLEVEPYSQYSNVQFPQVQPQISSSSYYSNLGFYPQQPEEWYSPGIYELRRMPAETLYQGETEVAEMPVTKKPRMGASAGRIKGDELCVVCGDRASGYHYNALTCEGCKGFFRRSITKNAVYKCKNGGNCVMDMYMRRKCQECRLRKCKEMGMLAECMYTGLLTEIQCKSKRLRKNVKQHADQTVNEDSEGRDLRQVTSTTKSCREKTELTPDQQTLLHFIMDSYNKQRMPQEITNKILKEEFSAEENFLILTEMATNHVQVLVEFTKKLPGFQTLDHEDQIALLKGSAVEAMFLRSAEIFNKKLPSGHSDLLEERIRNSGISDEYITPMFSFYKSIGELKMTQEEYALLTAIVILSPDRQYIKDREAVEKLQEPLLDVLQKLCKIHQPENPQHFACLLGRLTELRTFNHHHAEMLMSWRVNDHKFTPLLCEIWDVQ
Chain of Vitamin D3 receptor (Homo sapiens) (P11473 whole entry, looked up): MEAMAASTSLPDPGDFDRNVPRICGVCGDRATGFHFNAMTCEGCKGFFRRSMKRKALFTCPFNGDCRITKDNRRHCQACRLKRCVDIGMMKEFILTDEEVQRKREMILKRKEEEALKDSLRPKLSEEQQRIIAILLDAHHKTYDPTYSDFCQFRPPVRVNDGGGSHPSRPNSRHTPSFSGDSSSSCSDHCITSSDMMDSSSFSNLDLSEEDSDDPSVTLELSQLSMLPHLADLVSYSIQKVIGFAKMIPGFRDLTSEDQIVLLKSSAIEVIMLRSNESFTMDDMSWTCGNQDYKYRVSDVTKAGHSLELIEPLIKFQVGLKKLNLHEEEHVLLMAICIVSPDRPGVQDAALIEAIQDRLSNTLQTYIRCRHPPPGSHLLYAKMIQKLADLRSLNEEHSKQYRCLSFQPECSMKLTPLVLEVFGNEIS
Chain of Peroxisome proliferator-activated receptor delta (Homo sapiens) (Q03181 whole entry, looked up): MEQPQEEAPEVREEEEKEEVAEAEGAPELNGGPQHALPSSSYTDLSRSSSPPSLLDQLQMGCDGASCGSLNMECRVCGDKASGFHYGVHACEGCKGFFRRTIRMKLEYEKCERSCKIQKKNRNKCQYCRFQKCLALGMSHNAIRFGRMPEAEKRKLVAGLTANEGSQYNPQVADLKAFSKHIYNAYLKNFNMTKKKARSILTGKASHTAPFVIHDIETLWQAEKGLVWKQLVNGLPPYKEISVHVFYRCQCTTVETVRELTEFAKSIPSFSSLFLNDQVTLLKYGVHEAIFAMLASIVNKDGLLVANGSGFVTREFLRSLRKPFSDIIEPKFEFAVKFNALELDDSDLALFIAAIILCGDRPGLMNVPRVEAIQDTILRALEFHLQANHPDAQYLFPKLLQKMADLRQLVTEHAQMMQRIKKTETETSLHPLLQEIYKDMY

Regarding `CCC(C)Br` (stereo not given), the Potency result in experiment [1], in [2], in experiment [3], in experiment [4], in [5] and in experiment [6] was “inactive” each time. Moreover, the Potency entry in experiment [7], in [8], in [9], in [10], in experiment [11] and in experiment [12] was “inactive” in each case. Moreover, the Potency result in experiment [13], in experiment [14], in experiment [15] and in experiment [16] was “inactive” each time.
On to `COC(=O)c1cc(Oc2ccc(Cl)cc2Cl)ccc1[N+](=O)[O-]`, for which the Potency result in experiment [1], in [2], in experiment [3], in experiment [4], in [17] and in experiment [5] was “inactive” in each case. For the same compound, the Potency result in experiment [18], in [6], in experiment [19], in [8], in experiment [9] and in experiment [10] was “inactive” in each case. Further, the Potency result in [11], in [20], in experiment [14] and in [15] was “inactive” throughout. Moreover, the Potency in experiment [13] was 54.5 µM (active).
With `C[C@H]1[C@H](c2ccc(Cl)cc2)SC(=O)N1C(=O)NC1CCCCC1`, the Potency result in experiment [1], in experiment [5], in [6], in experiment [10], in experiment [11] and in experiment [20] was “inactive” each time. For the same compound, the Potency result in experiment [15] is “inactive”. The Potency in experiment [13] was 48.6 µM (active).
For `O=S(=O)(NS(=O)(=O)C(F)(F)F)C(F)(F)F`, the Potency result in [1], in experiment [5], in experiment [6], in experiment [10], in experiment [11] and in [20] was “inactive” in each case. The Potency entry in [12] was “inactive”.
In the case of `CC1(C)C(C=C(Cl)Cl)C1C(=O)OC(C#N)c1ccc(F)c(Oc2ccccc2)c1` (stereo not given), the Potency result in experiment [1], in experiment [2], in [3], in experiment [4], in experiment [6] and in experiment [19] was “inactive” each time. The Potency entry in experiment [10], in [11], in [20], in experiment [12] and in experiment [14] was “inactive” in each case.
As for `CCOP(=S)(NC(C)C)Oc1ccccc1C(=O)OC(C)C` (stereo not given), the Potency result in experiment [1], in [2], in experiment [3], in [18], in [7] and in [8] was “inactive” each time. Further, the Potency entry in experiment [9], in [10], in experiment [11], in experiment [20] and in experiment [15] was “inactive” each time. In addition, the Potency in experiment [5] is 21.9 µM (active); in experiment [13], 21.7 µM (active).
In the case of `N#Cc1c[nH]cc1-c1cccc2c1OC(F)(F)O2`, the Potency result in experiment [2], in experiment [5], in experiment [6], in experiment [8], in experiment [10] and in experiment [11] was “inactive” throughout. In addition, the Potency entry in experiment [20] and in experiment [15] was “inactive” throughout. For the same compound, the Potency was 17.2 µM (active) in experiment [13] and 1.38 µM (active) in experiment [16].
`Clc1ccc(C(Cl)(Cl)Cl)cc1Cl`: the Potency result in [1], in [2], in experiment [3], in experiment [4], in experiment [7] and in [8] was “inactive” in each case. The Potency result in experiment [9], in experiment [10], in experiment [11], in experiment [13], in experiment [14] and in [15] was “inactive” in each case. In experiment [16], the Potency result is “inactive”. Moreover, in experiment [12], the Potency is 53.3 µM (active).
Consider `CO/N=C(\C(=O)OC)c1ccccc1CO/N=C(\C)c1cccc(C(F)(F)F)c1`, for which the Potency was 21.9 µM (active) in experiment [1], 21.9 µM (active) in [3], 4.9 µM (active) in experiment [4] and 0.77 µM (active) in experiment [13]. The Potency entry in experiment [2], in [19], in experiment [10], in [11], in experiment [20] and in [14] was “inactive” in each case. In experiment [15], the Potency result is “inactive”.
As for `CN(C)c1ccc(N)cc1`, the Potency entry in experiment [2], in experiment [5], in [6], in experiment [19], in experiment [10] and in experiment [11] was “inactive” throughout. The Potency result in [20] and in experiment [14] was “inactive” throughout.

(Values after PubChem BioAssay (Tox21).)
